Data published in the antibiotic and cytotoxicity screens of Wong et al. (2023).
Out of some 39,000 compounds screened, about 3,300 (8.5%) were called active. The sample as a whole holds a higher share of actives than the screen did.

Tested on: HepG2
Assay: cytotoxicity call (relative viability < 0.9)
Conditions: 10 µM

SMILES | cytotoxicity call
COc1ccc(CN(C)C[C@H]2OCCCC[C@@H](C)Oc3ccc(NC(=O)Nc4cccc5ccccc45)cc3C(=O)N([C@@H](C)CO)C[C@@H]2C)cc1 | inactive
C[C@H]1CN([C@@H](C)CO)C(=O)c2cccc(NC(=O)c3ccncc3)c2O[C@@H]1CN(C)S(=O)(=O)c1ccc(F)cc1 | inactive
C[C@@H]1CN([C@H](C)CO)C(=O)CCCn2cc(nn2)CO[C@@H]1CN(C)S(=O)(=O)c1ccc2c(c1)OCCCO2 | inactive
C[C@@H]1CN([C@@H](C)CO)S(=O)(=O)c2ccc(C#CCN(C)C)cc2O[C@@H]1CN(C)Cc1ccc(F)cc1 | inactive
C[C@@H]1CCCCO[C@H](CN(C)Cc2ccncc2)[C@H](C)CN([C@@H](C)CO)C(=O)c2cc(NC(=O)CCC(F)(F)F)ccc2O1 | inactive
C[C@@H]1CN([C@@H](C)CO)C(=O)c2cc(NC(=O)Nc3ccccc3)ccc2O[C@H]1CN(C)Cc1ccc(C(F)(F)F)cc1 | inactive
COc1ccc(CN(C)C[C@H]2OCCCC[C@@H](C)Oc3ccc(NC(=O)Nc4ccccc4)cc3C(=O)N([C@H](C)CO)C[C@@H]2C)cc1 | inactive
COCC#Cc1cnc2c(c1)C(=O)N([C@@H](C)CO)C[C@H](C)[C@@H](CN(C)C(=O)c1cnccn1)O2 | inactive
CC(C)NC(=O)N(C)C[C@H]1Oc2c(NS(=O)(=O)c3ccc(F)cc3)cccc2C(=O)N([C@H](C)CO)C[C@H]1C | inactive
Cc1ccc(S(=O)(=O)N(C)C[C@H]2Oc3ccc(NC(=O)Nc4cccc5ccccc45)cc3CC(=O)N([C@@H](C)CO)C[C@@H]2C)cc1 | inactive
OCc1cccc(Cn2cncn2)c1 | inactive
C[C@@H]1CN([C@H](C)CO)C(=O)c2cc(NC(=O)CCCCCC(=O)Nc3ccccc3N)ccc2O[C@@H]1CN(C)Cc1ccc(Oc2ccccc2)cc1 | active
CC(C)=CCCC(C)=CCOc1ccc2ccc(=O)oc2c1 | inactive
CC(C)NC(=O)Nc1ccc2c(c1)C(=O)N([C@@H](C)CO)C[C@H](C)[C@H](CN(C)Cc1ccc(C(F)(F)F)cc1)OCCCC[C@@H](C)O2 | active
C[C@@H]1CN([C@H](C)CO)C(=O)Cc2cc(NC(=O)Nc3ccc(F)cc3)ccc2O[C@@H]1CN(C)Cc1ccc(Oc2ccccc2)cc1 | active
C[C@H](CO)N1C[C@H](C)[C@H](CN(C)S(=O)(=O)c2cn(C)cn2)Oc2ccc(NC(=O)NC3CCCCC3)cc2CC1=O | inactive
C[C@H]1CCCCO[C@@H](CN(C)Cc2ccc(C(F)(F)F)cc2)[C@@H](C)CN([C@@H](C)CO)C(=O)c2cc(NC(=O)C3CCCCC3)ccc2O1 | inactive
Cc1noc(C)c1NC(=O)Nc1ccc2c(c1)C(=O)N([C@H](C)CO)C[C@H](C)[C@H](CN(C)S(=O)(=O)c1ccc(F)cc1)OCCCC[C@@H](C)O2 | inactive
C[C@H](CO)N1C[C@H](C)[C@@H](CN(C)S(=O)(=O)c2ccc(F)cc2)Oc2ccc(NC(=O)Cn3cnnn3)cc2C1=O | inactive
C[C@H](CO)N1C[C@H](C)[C@H](CN(C)Cc2ccc(C(F)(F)F)cc2)Oc2c(NS(C)(=O)=O)cccc2C1=O | inactive

SMILES | cytotoxicity call
Cc1ccc(S(=O)(=O)Nc2ccc3c(c2)C(=O)N([C@H](C)CO)C[C@H](C)[C@H](CN(C)C(=O)Nc2ccc(F)cc2)OCCCC[C@@H](C)O3)cc1 | inactive
COc1ccc(NC(=O)N(C)C[C@@H]2Oc3c(NC(=O)C4CCOCC4)cccc3C(=O)N([C@H](C)CO)C[C@@H]2C)cc1 | inactive
C[C@H](CO)N1C[C@H](C)[C@H](CN(C)S(=O)(=O)c2ccccc2)Oc2ccc(NC(=O)Nc3cccc4ccccc34)cc2C1=O | inactive
COc1ccccc1S(=O)(=O)N[C@H]1CC[C@@H](CCNC(=O)C2CCOCC2)O[C@H]1CO | inactive
COC(=O)c1c(CC[C@@H](CO)NC(=O)N2CCC[C@H]2Cn2cc(-c3ccccn3)nn2)oc(C(C)=O)c1C(=O)OC | inactive
COc1cccc(CN(C)C[C@H]2OCc3ccccc3-c3c(n(C)c4ccccc34)C(=O)N([C@@H](C)CO)C[C@H]2C)c1 | active
C[C@@H]1CCCCO[C@@H](CN(C)Cc2ccc3c(c2)OCO3)[C@H](C)CN([C@H](C)CO)C(=O)c2cc(NC(=O)Nc3ccccc3)ccc2O1 | inactive
C[C@H]1CCCCO[C@@H](CN(C)CC2CCCCC2)[C@@H](C)CN([C@@H](C)CO)C(=O)c2cc(NC(=O)Cc3ccccc3)ccc2O1 | active
C[C@H](CO)N1C[C@H](C)[C@@H](CN(C)Cc2ccc(C(F)(F)F)cc2)Oc2c(NC(=O)Nc3ccccc3)cccc2C1=O | inactive
CCCNC(=O)Nc1ccc2c(c1)C(=O)N(C)C[C@@H](OC)[C@@H](C)CN(Cc1ccc(-c3ccccn3)cc1)[C@H](C)CO2 | inactive
C[C@H](CO)N1C[C@H](C)[C@H](CN(C)Cc2ccc3c(c2)OCO3)Oc2ccc(NC(=O)Nc3ccc(C(F)(F)F)cc3)cc2C1=O | active
C[C@H](CO)N1C[C@H](C)[C@@H](CN(C)C(=O)C2CCCCC2)OCCCC[C@H](C)Oc2ccc(NC(=O)Nc3cccc4ccccc34)cc2C1=O | inactive
C[C@@H]1CCCCO[C@H](CN(C)S(=O)(=O)c2cccs2)[C@@H](C)CN([C@H](C)CO)C(=O)c2cc(NC(=O)Cc3ccccc3)ccc2O1 | inactive
C[C@H]1CCCCO[C@H](CN(C)C(=O)C2CCCCC2)[C@@H](C)CN([C@@H](C)CO)C(=O)c2cc(NC(=O)c3ccncc3)ccc2O1 | inactive
C[C@H](CO)N1C[C@H](C)[C@H](CN(C)Cc2ccc(Cl)c(Cl)c2)Oc2ccc(NC(=O)Nc3cccc4ccccc34)cc2C1=O | active
CC(C)NCC(O)COc1ccc(CC(N)=O)cc1 (stereo not given) | inactive
C[C@H]1CCCCO[C@H](CN(C)C(=O)CCC(F)(F)F)[C@@H](C)CN([C@@H](C)CO)C(=O)c2cc(NS(=O)(=O)c3ccc(F)cc3)ccc2O1 | inactive
COc1ccc(S(=O)(=O)Nc2ccc3c(c2)C(=O)N([C@H](C)CO)C[C@H](C)[C@H](CN(C)S(=O)(=O)c2c(C)noc2C)O3)cc1 | inactive
Cc1noc(C)c1NC(=O)Nc1ccc2c(c1)C(=O)N([C@H](C)CO)C[C@@H](C)[C@@H](CN(C)C(=O)C1CCCCC1)OCCCC[C@H](C)O2 | inactive
